Laboratory results taken from PubChem BioAssay (Tox21).
Records with an inconclusive call do not appear. Unmarked numbers belong to inactive results. Calls of active or inactive are those of the source. The call rests on the fitted dose curve; in most records, active means well fitted cell-killing curve with a large enough effect in the repeat runs; inconclusive means weak or mixed curves, or effect the other way; inactive means no such curve, though single readings can be large or run the other way. Positions of bridges follow the written chain, without caps; N, C: chain ends. Non-standard residues stand in square brackets, D forms with d. Residues, ends and D or L forms follow the SMILES beside them. *: point of attachment. pGlu = O=C1CC[C@@H](C(=O)O)N1; X2 = CC[C@H](C)CCCCC(=O)*; Thz = O=C(O)[C@@H]1CSCN1; Dab = NCC[C@H](N)C(=O)O

test: qHTS assay to identify small molecule antagonists of the thyroid receptor (TR) signaling pathway - cell viability counter screen (AID 743064); details: GH3.TRE-Luc viability, CellTiter-Fluor, 24 h; series mostly up to 70.3 µM; activity change, negative = cytotoxic: at the top concentration; further: nearly all actives have a fitted effect of over 50% in size
Method in brief: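 Same-well viability check: GH3.TRE-Luc cells stimulated with 1 nM T3 alongside test compound for 23.5 h, followed by CellTiter-Fluor fluorescence.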
On the % scale 0 is the no-effect control and ±100 the full control effect; potency means the concentration at half of the fitted maximal effect.

Structure (SMILES)	activity change, negative = cytotoxic	Potency
CS(=O)(=O)NC(=O)CCC/C=C\C[C@H]1C(=O)C[C@@H](O)[C@@H]1/C=C/[C@H](O)COc1ccccc1	7.96%	
CCCCCCCCCCCCCCCCOCCOCCOCCOCCOCCOCCOCCOCCOCCOCCOCCOCCOCCOCCOCCOCCOCCOCCOCCOCCO		29.8 µM (active)
c1ccc2cc(C3=NCCN3)ccc2c1	-17.7%	
CCC[C@@H]1C[C@@H](C(=O)N[C@@H]([C@H]2O[C@H](SC)[C@H](O)[C@@H](O)[C@H]2O)[C@H](C)Cl)N(C)C1	9.01%	
CCCCC/C=C\CCC(=O)N[C@H]1[C@H](Oc2c3cc4cc2Oc2ccc(cc2Cl)[C@@H](O[C@@H]2O[C@H](CO)[C@@H](O)[C@H](O)[C@H]2NC(C)=O)[C@@H]2NC(=O)[C@H](NC(=O)[C@@H]4NC(=O)[C@H]4NC(=O)[C@@H](Cc5ccc(c(Cl)c5)O3)NC(=O)[C@H](N)c3ccc(O)c(c3)Oc3cc(O)cc4c3)c3ccc(O)c(c3)-c3c(O[C@H]4O[C@H](CO)[C@@H](O)[C@H](O)[C@@H]4O)cc(O)cc3[C@@H](C(=O)O)NC2=O)O[C@H](CO)[C@@H](O)[C@@H]1O	9.44%	
O.O=C([O-])CC([S-])C(=O)[O-].[Au+].[Na+].[Na+] (centres undefined)	19.4%	
C=CC1=C(C)C2=CC3=NC(=C(CC(=O)[O-])C4=NC(=C(C)C4=C([O-])[O-])C=c4[n-]c(c(C)c4CC)=CC1=N2)C(CCC(=O)[O-])C3C.[Cu+2].[Na+].[Na+].[Na+] (centres undefined)		26.6 µM (active)
O=C1CC[C@@H](C(=O)N2CSC[C@H]2C(=O)O)N1 ([pGlu]-[Thz]-OH)	0.454%	
CN1[C@@H]2CCC[C@H]1CC(NC(=O)c1nn(C)c3ccccc13)C2 (some centres undefined)	4.03%	
COc1cc(/C=C/C(=O)N2CCN(CC(=O)N3CCCC3)CC2)cc(OC)c1OC	13%	
CC(=O)N[C@@H]1C(O[C@H]2O[C@H](C(=O)O)C(O)[C@H](O)[C@H]2O)[C@H](O)[C@@H](CO)O[C@H]1O[C@@H]1C(C(=O)O)O[C@@H](O[C@H]2[C@H](O)[C@@H](CO)OC(O)[C@@H]2NC(C)=O)[C@H](O)[C@H]1O (some centres undefined)	22.8%	
COC(=O)[C@H]1[C@H]2C[C@@H]3c4[nH]c5cc(OC)ccc5c4CCN3C[C@H]2C[C@@H](OC(=O)/C=C/c2cc(OC)c(OC)c(OC)c2)[C@@H]1OC	-21.5% [at 32.5 µM]	
CC(C)[C@H](N)C(=O)OCC(CO)OCn1cnc2c(=O)[nH]c(N)nc21 (some centres undefined)	20.9%	
N[C@H](CCC(=O)O)C(=O)O	25.2%	
CCOC(=O)Cc1cccc(-c2cc(CCCCCCc3ccc(O[C@H]4O[C@H](COC(C)=O)[C@@H](OC(C)=O)[C@H](OC(C)=O)[C@@H]4OC(C)=O)c(-c4cccc(CC(=O)OCC)c4)c3)ccc2O[C@H]2O[C@H](COC(C)=O)[C@@H](OC(C)=O)[C@H](OC(C)=O)[C@@H]2OC(C)=O)c1	1.48%	
CC1(C)[C@@H]2CC[C@@]1(C)[C@H](OC(=O)CSC#N)C2	-27.9%	
OC[C@H]1O[C@@H](n2cnc3c2NC=NC[C@H]3O)C[C@@H]1O	-1.05%	
CCC(=O)OCC(=O)[C@@]1(OC(=O)CC)[C@@H](C)C[C@H]2[C@@H]3CCC4=CC(=O)C=C[C@]4(C)[C@@]3(Cl)[C@@H](O)C[C@@]21C	-18.7%	
CC(C)[C@@H](C)/C=C/[C@@H](C)[C@H]1CC[C@H]2/C(=C/C=C3\C[C@@H](O)CC[C@@H]3C)CCC[C@]12C	-4.46%	
CC(=O)O[C@H]1CC[C@@]2(C)C(=CC[C@@H]3[C@@H]2CC[C@]2(C)C(c4cccnc4)=CC[C@@H]32)C1		29.8 µM (active)

Structure (SMILES)	activity change, negative = cytotoxic	Potency
CCOC(=O)c1c[nH]c2cc(OCC(C)C)c(OCC(C)C)cc2c1=O	-1.39%	
Cc1ccc(C2(O)CCN(CCCC(=O)c3ccc(F)cc3)CC2)cc1		13.3 µM (active)
CN1c2c(nc(N)[nH]c2=O)NCC1CNc1ccc(C(=O)NC(CCC(=O)O)C(=O)O)cc1 (centres undefined)	15.2%	
COc1ccc2cc([C@H](C)CO)ccc2c1	19.6%	
COc1cc(NCCCC(C)N)c2ncccc2c1 (centres undefined)		15 µM (active)
CC1(C)N=C(N)N=C(N)N1c1ccc(Cl)cc1	-2%	
CC[C@H](C)CCCCC(=O)N[C@@H](CCN)C(=O)N[C@H](C(=O)N[C@@H](CCN)C(=O)N[C@H]1CCNC(=O)[C@@H]([C@H](C)O)NC(=O)[C@H](CCN)NC(=O)[C@H](CCN)NC(=O)[C@H](CC(C)C)NC(=O)[C@@H](CC(C)C)NC(=O)[C@H](CCN)NC1=O)[C@@H](C)O (X2-[Dab]T[Dab][Dab][Dab][dL]L[Dab][Dab][dT]; lactam 4-C)	13.8% [at 32.5 µM]	
N[C@@H](C(=O)N[C@@H]1C(=O)N2C(C(=O)O)=C(Cl)CC[C@H]12)c1ccccc1	23.2%	
O=P(O)(O)C(O)(Cc1cnc2ccccn12)P(=O)(O)O	18.4%	
Cc1cccc(C)c1Nc1ncccc1C(=O)O	-11.6%	
CNCC(O)c1ccc(OC(=O)C(C)(C)C)c(OC(=O)C(C)(C)C)c1 (centres undefined)		12.7 µM (active)
CN[C@@H]1[C@@H](O)[C@@H](O[C@@H]2[C@@H](O)[C@H](O[C@H]3O[C@H](CN)[C@@H](O)[C@H](O)[C@H]3O)[C@@H](N)C[C@H]2NC(=O)C(O)CN)OC[C@]1(C)O (some centres undefined)	20.3%	
CO/N=C(\C(=O)N[C@@H]1C(=O)N2C(C(=O)O)=CCS[C@H]12)c1csc(N)n1	-14.3%	
CC(C)C(=O)OCC(=O)[C@@]12O[C@H](C3CCCCC3)O[C@@H]1C[C@H]1[C@@H]3CCC4=CC(=O)C=C[C@]4(C)[C@H]3[C@@H](O)C[C@@]12C		18.8 µM (active)
O=C(O)CCC/C=C\C[C@@H]1[C@@H](/C=C/[C@@H](O)COc2cccc(Cl)c2)[C@H](O)C[C@@H]1O	1.23%	
CC[C@H]1NC(=O)[C@@H](NC(=O)c2ncccc2O)[C@@H](C)OC(=O)[C@H](c2ccccc2)NC(=O)[C@@H]2CC(=O)CCN2C(=O)[C@H](Cc2ccccc2)N(C)C(=O)[C@@H]2CCCN2C1=O	9.61%	
CC(O)[C@H]1CC[C@H]2[C@@H]3CC[C@@H]4C[C@@H](O)CC[C@]4(C)[C@H]3CC[C@]12C (some centres undefined)	2.8%	
CC(=O)N(CC(C)C(=O)O)c1c(I)cc(I)c(N)c1I (centres undefined)	29.3% [at 32.5 µM]	
CCN1C(=O)NC(c2ccccc2)C1=O (centres undefined)	12.9% [at 32.5 µM]	
